Screening results deposited in PubChem by several laboratories.
NRP1-CendR mod: modulators of CendR peptide binding to NRP-1, primary screen, biochemical, fluorescence polarization, uHTS. 360,000 compounds, 0.85% hits. FAM-RPARPAR peptide binding to NRP-1. Neuropilin-1 (Homo sapiens), O14786. inhibition, % at 25 µM;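 active means inhibition or corrected inhibition above about 18%, plus a signal ratio from 0.5 to 1.5, limit read from the data, passing the limit was not always enough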
Myeloid diff MLP: induction of myeloid progenitor differentiation, primary screen, cell-based, flow cytometry, MLPCN library | ER-HoxA9 myeloid progenitors, lysozyme-GFP differentiation | calls only at 10 µM | 360,000 compounds, 1% hits;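 active means normalized GFP-positive differentiation at or above the plate's own cutoff, the solvent-only control mean plus 3 SD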;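 further: cells exposed to compound for four days before flow analysis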
NadD block: inhibitors of S. aureus NadD, primary screen, biochemical, colorimetric, uHTS; Nicotinate-nucleotide adenylyltransferase NadD (Staphylococcus aureus N315); purified NadD enzyme, colorimetric absorbance read-out; inhibition, % at 20 µM; 360,000 compounds, 0.78% hits; AID 602399, 2012; in the data active means inhibition above about 26%
FAS TE block: FAS thioesterase domain inhibitors, primary screen, biochemical, fluorescence intensity, uHTS. recombinant FAS-TE, OMFH fluorogenic substrate, fluorescence endpoint. inhibition, % at 15 µM. 360,000 compounds, 0.67% hits. AID 602261, 2012;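 active means compounds whose normalised, plate-corrected inhibition of enzyme fluorescence in the single-dose primary screen is 50% or more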;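 further: 0% = DMSO with enzyme and 100% = substrate without enzyme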
CRFR2-BP antag: antagonists of CRF-BP/CRF-R2 complex, primary screen, cell-based, HEK293, calcium dye fluorescence, uHTS. CRF-induced calcium fluorescence. 350,000 compounds, 0.59% hits. inhibition, % at 11.8 µM;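 active means inhibition of the ligand-induced calcium signal above about 50% at the single tested concentration, limit read from the data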
Starred values were filed as active, the others as inactive; i = inactive; ? = inconclusive; . = not tested or not shown; + = active, no number. Only some compounds are listed: those with a hit (about 3.6% of all), similar ones and a draw of the others.

SMILES | NRP1-CendR mod | Myeloid diff MLP | NadD block | FAS TE block | CRFR2-BP antag
CCOC(=O)[C@]12CCCC=C1N(CCC1=CCCCC1)C(=O)[C@H](CC(=O)NCC13CC4CC(CC(C4)C1)C3)C2 | 22* | i | . | . | .
CCOC(=O)C1=C(C)NC(C)=C(C(=O)OCC)C1/C=C/c1ccccc1 | 2 | i | -9 | 23 | 30
C=CCNC(=O)c1cnn(-c2ccccc2)c1-c1ccccc1 | 26* | i | -4 | -4 | 17
COc1ccc(NC(=O)COC(=O)[C@@H]2CCCN2C(=O)c2cccs2)cc1 | 29* | i | 0 | -8 | 15
CC1=NNC(=O)/C1=C\c1cn(-c2ccccc2)nc1-c1cccs1 | -5 | ? | 17 | -3 | -57
CSc1ccccc1NC(=O)c1cc(CC(C)C)on1 | 9 | i | -3 | 16 | 63*
CC(=O)c1ccccc1NC(=O)Cn1c(=O)cnc2ccccc21 | -8 | i | 5 | -6 | 72*
Cc1cccc(C)c1NC(=O)C(c1ccccc1)N1CCN(c2ccc(C(F)(F)F)cn2)CC1 (stereo not drawn) | 11 | i | 3 | 31 | .
Cc1noc(C)c1C(=O)N1CCC1(C)C(=O)NS(=O)(=O)Cc1cccc(Cl)c1 (stereo not drawn) | 15 | i | -4 | -5 | .
O=C(Cn1cc(C(F)(F)F)cc(Cl)c1=O)Nc1cc(S(=O)(=O)N2CCOCC2)ccc1Cl | 22* | i | -8 | 1 | 19
CCCn1nc2cc(C(=O)NCCc3ccc(C)cc3)ccc2c1OCC | 26* | i | 0 | 1 | -6
COC(=O)C[C@@H]1C[C@@H]2c3cc(NC(=O)NC4CCCCC4)ccc3O[C@@H]2[C@H](CO)O1 | 2 | i | 8 | -8 | -13
COc1cc(C=Nc2c(C)cc(C)cc2C)ccc1OC(C)=O | -5 | i | 0 | -8 | 51*
O=C(CSc1ccccn1)Nc1ccc(Cl)c([N+](=O)[O-])c1 | -2 | i | -6 | 8 | 11
Cc1cccc(NC(=O)CSc2nc3sc(C)cc3c(=O)n2C)c1 | 19* | i | 0 | 5 | -7
O=C(N/N=C/c1cc([N+](=O)[O-])ccc1O)c1cccc(NC(=O)c2cccc(Cl)c2)c1 | -15 | ? | 63* | 27 | 1
COc1ccc([C@H]2/C=C\CN(S(=O)(=O)/C=C/c3ccccc3)[C@@H](C)C(=O)N2Cc2ccc(F)cc2)cc1 | 12 | + | 6 | 40 | -10
CCCCCN(C(=O)CCC(=O)OC(C)C(=O)c1ccc(Cl)cc1)c1c(N)n(CCCC)c(=O)[nH]c1=O (stereo not drawn) | -4 | i | 1 | 7 | 14
CC(C(=O)NCc1ccccc1)n1c(-c2ccc3c(c2)CCO3)nc2ccccc21 (stereo not drawn) | -12 | i | . | . | .
COc1ccc(C(=O)Nc2ccccc2C(=O)NC(Cc2ccc(O)cc2)C(=O)NNC(=O)c2ccncc2)cc1 (stereo not drawn) | -2 | i | 3 | -1 | 2
Cc1cc(C(=O)N2CCCC2(C)C(=O)NCC(C)C)nn1C(C)(C)C (stereo not drawn) | -7 | i | 2 | -6 | .
COc1ccc(CNC(=O)CN2CCN(c3ccc(F)cc3)CC2)cc1 | 3 | i | -5 | -2 | 58*
CC(C)(CNC(=O)Cc1ccc(Cl)cc1Cl)N1CCCCC1 | 11 | i | -3 | -2 | -4
COc1cccc(CNC(=O)Nc2cccs2)c1 | -28 | i | 2 | -3 | 4
COc1cc(/C=C2\SC(=O)N(c3ccccc3Cl)C2=O)cc([N+](=O)[O-])c1O | 6 | i | 18 | 39 | 88*
SMILES | NRP1-CendR mod | Myeloid diff MLP | NadD block | FAS TE block | CRFR2-BP antag
COc1ccc(N(CC(=O)NCCSc2ccccn2)S(=O)(=O)c2ccc(C)cc2)cc1OC | 3 | i | -6 | 0 | 55*
O=S(=O)(c1ccccc1)N1CCN(c2cc(-c3ccccc3)nc3ncnn23)CC1 | -6 | + | 18 | 15 | -2
O=C(/C=C/[C@H]1O[C@@H](n2cnc3c(NC(=O)c4ccccc4)ncnc32)[C@H](O)[C@@H]1O)NCCCN1CCCC1=O | 8 | i | -5 | -12 | .
O=C(CCC(=O)N1CCCc2ccccc21)N1CCN(S(=O)(=O)c2ccccc2)CC1 | 28* | i | 4 | -4 | 0
CC1C/C(=N\NC(=O)c2cccnc2)CC(C)(C)C1 (stereo not drawn) | -4 | i | -5 | 3 | -1
OC(c1cccc(Cl)c1)c1ncc(-c2ccc(C(F)(F)F)cc2)[nH]1 (stereo not drawn) | -1 | i | -8 | 14 | .
Cc1cccc(C(=O)Nc2scc(-c3ccc(Br)cc3)c2C(=O)O)c1 | -33 | i | -3 | -4 | 50*
COc1cc(OC)c(CN2CCc3c([nH]c4ccccc34)C2)cc1Br | -189 | + | 0 | -9 | -13
O=C(Oc1cccc2cccnc12)c1cccs1 | 2 | + | -2 | -6 | -2
O=C(C1CCCO1)N1CCc2ccccc21 (stereo not drawn) | 56* | i | 0 | -4 | 0
Cn1cc(S(=O)(=O)N2CCOCC2)cc1C(=O)O | 31* | i | 1 | -7 | 2
Cc1nn(CC(C)C)c(Cl)c1C(=O)N(C)CC(=O)Nc1c(Cl)cccc1Cl | -1 | + | -6 | -2 | -3
Cc1cc(=O)oc(C)c1C(=O)Nc1ccc2nsnc2c1 | 27* | i | 0 | -6 | -4
Cc1ccccc1Nc1nc(N)nc(COC(=O)CC2CC3CCC2C3)n1 (stereo not drawn) | 27* | i | -1 | 7 | -29
Cc1ccc2c(c1C)C(=O)C(=O)N2 | 14 | i | -3 | -10 | 8
CCCCNC(=O)C(C1CCCCC1)N(CCN(C)C)C(=O)CCCN1C(=O)NC(c2ccc(-c3ccccc3)cc2)C(C(=O)OCc2ccccc2)=C1C (stereo not drawn) | . | . | . | . | 6
CN1CCN/C1=C(/C(Cl)=C(Cl)Cl)[N+](=O)[O-] | -1 | . | 0 | -4 | 0
C[C@H]1CN([C@@H](C)CO)C(=O)c2cccc(NC(=O)Nc3ccc(C(F)(F)F)cc3)c2O[C@@H]1CN(C)S(=O)(=O)c1ccccc1 | 0 | i | -7 | 36 | -6
O=C(c1ccc(-c2ccccc2Cl)s1)N1CCOCC1 | 35* | i | -7 | -15 | 2
CC(C)NC(=O)C1(C)CCN1Cc1cccc(C#N)c1 (stereo not drawn) | -7 | i | -4 | -9 | .
CCN1C(=O)C(=CC=CN(C)c2ccccc2)SC1=S | -214 | + | -1 | -56 | -65
Cc1ccc(C(=O)Nc2nnc([C@H]3C[C@H](O)[C@@H](CO)O3)s2)cc1 | 30* | i | -3 | -7 | .
COc1ccc(C(=O)c2ccc(Cl)cc2)c2ccccc12 | -12 | i | -5 | 22 | 3
C[C@H](CO)N1C[C@H](C)[C@@H](CN(C)C(=O)c2ccccn2)Oc2cc(Br)ccc2S1(=O)=O | 11 | i | 5 | -7 | -7
CCCOc1ccc(C(=O)N2CCN(c3ccc(NC(=O)CC)cc3Cl)CC2)cc1 | -9 | i | 1 | 9 | 62*
